The record followed here is the supplement of paper PMC8007513.

The test relates to Trichoderma virens ATCC 9645. The test is described as follows: growth yield (OD600) relative to untreated control; higher = less growth inhibition. The conditions noted are these: compound concentration: 100 uM. The method, boiled down:
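Library compounds (100 μM final), with or without a co-applied biocide (200 ng ml^−1), were added to 100 μl aliquots of Trichoderma virens ATCC 9645 spores at 15,000 spores ml^−1 in potato dextrose broth. Cultures were grown at 30 °C in 96-well plates, and OD600 was measured at 40 h and 72 h. Each growth value is a mean of duplicate screens, expressed relative to the control with neither agent.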

Counter-ions that a name gives are not always drawn. ± gives the standard error. Out of some 1,300 compounds screened, about 75 (6%) showed an effect of 50% or more. The list comes from a sample in which strong results are over-represented; it also holds similar structures and randomly drawn compounds.

As for `COc1ccc(C(=O)c2ccccc2)c(O)c1` [Oxybenzone], the growth yield was 53.8 ± 4.3% (40 h) and 62.9% (72 h).

Regarding `CCCCC(CC)CNC(=N)NC(=N)NCCCCCCNC(=N)NC(=N)NCC(CC)CCCC` (centres undefined) [Alexidine dihydrochloride], the growth yield is, setting by setting: (40 h) 1.91 ± 0.32%; (72 h) 1.89 ± 0.63%.

On to `C[C@@H]1C[C@H]2[C@@H]3C[C@H](F)C4=CC(=O)C=C[C@]4(C)[C@@]3(F)[C@@H](O)C[C@]2(C)[C@@]1(O)C(=O)COC(=O)C(C)(C)C` [Flumethasone pivalate], for which the growth yield runs as follows: (40 h) 106 ± 7.2%; (72 h) 104 ± 5.3%.

Turning to `Nc1ccc(C(=O)O)c(O)c1` [4-aminosalicylic acid], the growth yield by setting is: (40 h) 93.1%; (72 h) 89.36 ± 0.42%.

`CO[C@@]1(NC(=O)C(C(=O)O)c2ccc(O)cc2)C(=O)N2C(C(=O)O)=C(CSc3nnnn3C)CO[C@@H]21` (stereo partly drawn) [Moxalactam disodium salt] came in with a growth yield (40 h) of 96.1 ± 0.16% and a growth yield (72 h) of 92.71 ± 0.63%.

For `CCCCC(C)(O)C/C=C/[C@H]1[C@H](O)CC(=O)[C@@H]1CCCCCCC(=O)OC` (mixture of isomers) [Misoprostol], the growth yield by setting is: (40 h) 105 ± 1.3%; (72 h) 109 ± 4.1%.

Consider `CCCCN(CCCC)CCCOC(=O)c1ccc(N)cc1` [Butacaine], for which the growth yield runs as follows: (40 h) 95.5 ± 4.9%; (72 h) 98.5 ± 4.1%.

Take `CCCC(=O)Nc1ncnc2c1ncn2[C@@H]1O[C@@H]2COP(=O)(O)O[C@H]2[C@H]1OC(=O)CCC` [Bucladesine sodium salt]: the growth yield by setting is: (40 h) 97.69 ± 0.79%; (72 h) 97.75 ± 0.42%.

For the compound `O=C(O)COC(=O)Cc1ccccc1Nc1c(Cl)cccc1Cl` [Aceclofenac], the growth yield runs as follows: (40 h) 94.2 ± 2.1%; (72 h) 95.02 ± 0.42%.

For `Cc1c(F)c(N2CCNC(C)C2)cc2c1c(=O)c(C(=O)O)cn2C1CC1` (centres undefined) [Grepafloxacin], the growth yield by setting is: (40 h) 99.9 ± 1.4%; (72 h) 97.53 ± 0.63%.

`O=P(O)(O)C(O)(Cn1ccnc1)P(=O)(O)O` [Zoledronic acid hydrate]: the growth yield runs as follows: (40 h) 108 ± 4.5%; (72 h) 109 ± 1.6%.

As for `CCC1NC(=O)c2cc(S(N)(=O)=O)c(Cl)cc2N1` (centres undefined) [Quinethazone], the growth yield amounted to 114 ± 1.4% (40 h) and 107 ± 1.1% (72 h).

The compound `CC1CC(OC(=O)c2ccccc2O)CC(C)(C)C1` (centres undefined) [Homosalate] had a growth yield (40 h) of 109 ± 3.2% and a growth yield (72 h) of 105.8 ± 0.32%.

On to `O=C1c2cccc3c2[C@H](CCC3)CN1[C@@H]1CN2CCC1CC2` [Palonosetron hydrochloride], for which the growth yield by setting is: (40 h) 103 ± 6%; (72 h) 99 ± 4.2%.

On to `CC[N+](C)(CC)CCOC(=O)C1c2ccccc2Oc2ccccc21` [Methantheline bromide], for which the growth yield (40 h) turned out to be 110 ± 1.8% and the growth yield (72 h) came out at 108 ± 1.3%.

`Clc1cc(Cl)c(OCC#CI)cc1Cl` [Haloprogin]: the growth yield stood at 6.04 ± 1.6% (40 h) and 5.14 ± 0.73% (72 h).

The compound `O=C(Nc1ccc([N+](=O)[O-])cc1Cl)c1cc(Cl)ccc1O` [Niclosamide] gave a growth yield (40 h) of 96.1 ± 0.16% and a growth yield (72 h) of 96.59 ± 0.1%.

Turning to `COCCOC(=O)C1=C(C)NC(C)=C(C(=O)OC(C)C)C1c1cccc([N+](=O)[O-])c1` (centres undefined) [Nimodipine], the growth yield was determined as 95.3 ± 7.3% (40 h) and 97.7 ± 9% (72 h).

Regarding `COC(=O)C1=C(C)NC(C)=C(C(=O)OC)C1c1ccccc1[N+](=O)[O-]` [Nifedipine], the growth yield (40 h) came out at 44.2 ± 1.3% and the growth yield (72 h) came to 53.1 ± 1.1%.

For the compound `CN1CCN(C2=Nc3cc(Cl)ccc3Nc3ccccc32)CC1` [Clozapine], the growth yield reads like this: (40 h) 102 ± 2.4%; (72 h) 104.77 ± 0.1%.

On to `Cc1c(NC(C)C)c(=O)n(-c2ccccc2)n1C` [Isopyrin hydrochloride], for which the growth yield came to 100.9 ± 0.79% (40 h) and 96.17 ± 0.52% (72 h).

As to `CN[C@@H]1[C@H](O[C@H]2[C@H](O[C@H]3[C@H](O)[C@@H](O)[C@H](NC(=N)N)[C@@H](O)[C@@H]3NC(=N)N)O[C@@H](C)[C@]2(O)CO)O[C@@H](CO)[C@H](O)[C@H]1O` [Dihydrostreptomycin sulfate], the growth yield worked out at 96.9% (40 h) and 98% (72 h).

As to `O=C(CCCCC(=O)Nc1c(I)cc(I)c(C(=O)O)c1I)Nc1c(I)cc(I)c(C(=O)O)c1I` [Iodipamide], the growth yield reads like this: (40 h) 103 ± 1.1%; (72 h) 101.6 ± 0.32%.

Compound `COc1ccc(C(=O)c2ccccc2O)c(O)c1` [Dioxybenzone] registered a growth yield (40 h) of 22.2% and a growth yield (72 h) of 45.1 ± 2.7%.

On to `CCCCOc1cc(C(=O)NCCN(CC)CC)c2ccccc2n1` [Dibucaine], for which the growth yield by setting is: (40 h) 101.02 ± 1e-14%; (72 h) 98.37 ± 0.21%.

As to `CSc1ccc2c(c1)N(CCC1CCCCN1C)c1ccccc1S2` (centres undefined) [Thioridazine hydrochloride], the growth yield (40 h) came to 53.8 ± 6.2% and the growth yield (72 h) stood at 83 ± 2.6%.

`CN1CCN(CCCN2c3ccccc3Sc3ccc(S(=O)(=O)N(C)C)cc32)CC1` [Thioproperazine dimesylate]: the growth yield (40 h) stood at 64.5 ± 11% and the growth yield (72 h) came to 90.7 ± 4.1%.

Turning to `Clc1ccc(CSC(Cn2ccnc2)c2ccc(Cl)cc2Cl)cc1` (stereo not drawn) [Sulconazole nitrate], the growth yield reads like this: (40 h) 2.22 ± 0.64%; (72 h) 1.78 ± 0.52%.

As to `CCC(=O)O[C@@H](O[P@](=O)(CCCCc1ccccc1)CC(=O)N1C[C@H](C2CCCCC2)C[C@H]1C(=O)O)C(C)C` [Fosinopril], the growth yield stood at 109.8 ± 0.48% (40 h) and 103 ± 3.5% (72 h).

As for `Cc1nnc(NS(=O)(=O)c2ccc(N)cc2)s1` [Sulfamethizole], the growth yield was 100.4 ± 0.32% (40 h) and 99.74 ± 0.1% (72 h).

Consider `Nc1ccccc1S(N)(=O)=O` [2-Aminobenzenesulfonamide], for which the growth yield reads like this: (40 h) 93.7 ± 1.6%; (72 h) 94.39 ± 0.63%.

With `COc1ccc(CN(CCN(C)C)c2ccccn2)cc1` [Pyrilamine maleate], the growth yield is, setting by setting: (40 h) 101 ± 1.1%; (72 h) 103 ± 1.5%.
